The values that follow come from PubChem BioAssay (NCATS).

The nature of assay [1]: Primary qHTS for small molecule stabilizers of the endoplasmic reticulum resident proteome: Secreted ER Calcium Modulated Protein (SERCaMP) assay (AID 1508630). Also: % is scaled to controls: 0 for no effect and ±100 for the full control effect. In short, it runs like this:
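GLuc-SERCaMP-expressing SH-SY5Y cells, pretreated 16 h with compound, are challenged with thapsigargin to empty ER calcium stores; after 4 h, coelenterazine is added directly to the medium and luminescence is imaged.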

Assay [2] is described as follows: A High-Content qHTS Against Drug Library for the Identification of Small Molecules that Inhibit DYT1 Early Onset Primary Dystonia-Associated Cell Pathology (AID 1645839; calls by dose curve). In short, it runs like this:
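In this high-content image screen, delE TorsinA mislocalization in inducible Flp-In 293 cells is scored as %pathology, with cell count serving as the counterscreen. Compound exposure lasts 48 h under tetracycline induction in reduced-serum medium.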
A general note: Quantitative high-throughput screening tests each substance at several concentrations.

Assay [3] has as its target Cytochrome P450 2D6 (Homo sapiens) (UniProt P10635). Briefly: Cytochrome P450 family 2 subfamily D member 6 (CYP2D6) small molecule antagonists: luciferase biochemical (cell-free) qHTS assay (AID 1645840; active = well fitted curve in the direction sought with a large enough effect in the repeat runs; an effect the other way counts as inactive or inconclusive; also: nearly all actives have a fitted effect of over 55% in size; also: potency is read from the fitted curve at half-maximal effect; as to activity change, negative = inhibition: % is scaled to controls: 0 for no effect and ±100 for the full control effect). In short, it runs like this: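 P450-Glo luminescent screen: recombinant CYP2D6 enzyme–proluciferin substrate mix preincubated with compound 10 min at room temperature, then NADPH regeneration added for 1 h at room temperature. Detection reagent added for 20 min; luciferin light read as relative luminescence units.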

Assay [4] addresses Cytochrome P450 2C9 (Homo sapiens) (UniProt P11712). Briefly: Cytochrome P450 family 2 subfamily C member 9 (CYP2C9) small molecule antagonists: luciferase biochemical (cell-free) qHTS assay (AID 1645842; active = well fitted curve in the direction sought with a large enough effect in the repeat runs; an effect the other way counts as inactive or inconclusive; also: nearly all actives have a fitted effect of over 55% in size; also: potency is read from the fitted curve at half-maximal effect; as to activity change, negative = inhibition: % is scaled to controls: 0 for no effect and ±100 for the full control effect). In short, it runs like this:
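Luminescence, after 20 min with luciferin detection reagent, reflected CYP2C9 turnover during a 1 h NADPH-driven reaction at 37C. Enzyme-substrate mix contained 0.4% bovine serum albumin and was preincubated with compound 10 min at room temperature.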

Assay [5] is described as follows: Primary qHTS for inhibitors of nuclear receptor binding SET domain protein 2 (NSD2) in an isogenic RCH-ACV NSD2 p.E1099K mutant (9B) (AID 1645876). Also: nearly all actives have a fitted effect of over 70% in size. Also: potency is read from the fitted curve at half-maximal effect.
Assay [6] is described as follows: Primary qHTS for inhibitors of nuclear receptor binding SET domain protein 2 (NSD2) in an RCH-ACV wild type WT cells (2C) (AID 1645877). Also: nearly all actives have a fitted effect of over 70% in size. Also: potency is read from the fitted curve at half-maximal effect.
Assay [7] is described as follows: Primary qHTS to identify inhibitors of SARS-CoV-2 cell entry (AID 1645846; calls by dose curve; also: nearly all actives have a fitted effect of over 45% in size; also: potency is read from the fitted curve at half-maximal effect). The conditions noted are these: activity change, negative = inhibition: at 57.1 µM (top of the series) unless noted. In short, it runs like this: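 Data are normalized to wells receiving SARS-CoV-2-S pseudoparticles and those given bald particles. Entry signal was luciferase luminescence in stable hACE2 Expi293F cells, 48 hr post-infection, after 1 hr compound pretreatment.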

Another assay deals with Papain (Carica papaya) (UniProt P00784). As to the kind of experiment: Primary qHTS assay for inhibitors of the protease papain (AID 1645873).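 Also: papain turnover of Z-FR-AMC read as the AMC fluorescence gain over 10 min; % is scaled to controls: 0 for no effect and ±100 for the full control effect.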
A short description of assay [8]: Cytotoxicity counterscreen for inhibitors of SARS-CoV-2 cell entry (AID 1645845; calls by dose curve; also: nearly all actives have a fitted effect of over 50% in size). In short, it runs like this: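 48 h compound treatment (after 1 h preincubation), HEK293-ACE2 cells, 37 C/5% CO2; ATP luminescence endpoint; normalized to cell wells and media blanks.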
On the technique in general: The purpose of a counterscreen is to sort out artefacts and off-target activity.

Assay [9] concerns the target Cytochrome P450 3A4 (Homo sapiens) (UniProt P08684). Briefly: Cytochrome P450 family 3 subfamily A member 4 (CYP3A4) small molecule antagonists: luciferase qHTS assay (AID 1645841; active = well fitted curve in the direction sought with a large enough effect in the repeat runs; an effect the other way counts as inactive or inconclusive; also: potency is read from the fitted curve at half-maximal effect; nearly all actives have a fitted effect of over 45% in size). In short, it runs like this: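 Luminescent CYP3A4 activity readout: compounds plus enzyme-substrate mix 10 min at room temperature, reaction started with NADPH regenerating system for 1 h, stopped with detection reagent, read after 20 min. Ketoconazole served as control.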

Assay [10] concerns the target N-terminal Xaa-Pro-Lys N-methyltransferase 1 (Homo sapiens) (UniProt Q9BV86). Briefly: Confirmatory qHTS for Inhibitors of N-terminal methyltransferase 1 (NTMT1): MTaseGlo Assay (AID 1645874). Also: potency is read from the fitted curve at half-maximal effect; nearly all actives have a fitted effect of over 65% in size. In short, it runs like this: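 qHTS format: NTMT1 125 nM, SAM 100 uM, peptide SPKRIA 1 uM final; 15 min compound preincubation, 30 min reaction at room temperature. MTase-Glo luminescence.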

For assay [11], the target named is Catechol O-methyltransferase (Homo sapiens) (UniProt P21964). Briefly: Confirmatory Screen for Target Class Profiling of Small Molecule Inhibitors of Methyltransferases (AID 1745852; calls by dose curve; also: potency is read from the fitted curve at half-maximal effect). Particulars: MTase-Glo luminescence, SAH detection, recombinant enzyme; measured here: COMT max response; stronger effect = lower value.
The target of assay [12] is Guanidinoacetate N-methyltransferase (Homo sapiens) (UniProt Q14353). The assay is described as above. The conditions noted are these: MTase-Glo luminescence, SAH detection, recombinant enzyme; activity change, negative = inhibition: at 57.3 µM (top of the series).
The target of assay [13] is Nicotinamide N-methyltransferase (Homo sapiens) (UniProt P40261). The assay is described as above. The conditions noted are these: MTase-Glo luminescence, SAH detection, recombinant enzyme; measured here: NNMT max response; stronger effect = lower value.

Several values for one entry are separate records, joined by “and”; a condition that tells them apart may be missing. Identical values can stand only once. Records with an inconclusive call do not appear. Activity calls are given as the source filed them. Unless noted, calls follow the shape of the dose curve; as a rule, active = well fitted curve in the direction sought with a large enough effect; inconclusive = small, poorly fitted or top-dose-only effect, or another doubt; inactive = no such curve, though single readings can be large; an effect the other way counts as inactive or inconclusive.

Cytochrome P450 2C9 (Homo sapiens), sequence (P11712 whole entry, looked up): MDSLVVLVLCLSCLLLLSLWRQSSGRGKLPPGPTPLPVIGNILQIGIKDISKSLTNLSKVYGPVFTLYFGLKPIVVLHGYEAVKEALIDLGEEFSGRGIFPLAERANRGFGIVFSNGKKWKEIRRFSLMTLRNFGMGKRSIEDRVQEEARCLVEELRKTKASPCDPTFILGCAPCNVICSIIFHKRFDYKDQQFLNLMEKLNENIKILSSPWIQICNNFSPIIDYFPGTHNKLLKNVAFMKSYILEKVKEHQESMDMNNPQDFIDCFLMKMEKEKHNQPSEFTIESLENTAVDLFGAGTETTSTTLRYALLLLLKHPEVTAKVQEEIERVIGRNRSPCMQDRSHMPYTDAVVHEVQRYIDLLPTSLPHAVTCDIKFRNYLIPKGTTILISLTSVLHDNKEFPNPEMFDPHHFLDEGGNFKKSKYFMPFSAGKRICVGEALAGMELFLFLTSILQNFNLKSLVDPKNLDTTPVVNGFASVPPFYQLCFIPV
Cytochrome P450 2D6 (Homo sapiens), sequence (P10635 whole entry, looked up): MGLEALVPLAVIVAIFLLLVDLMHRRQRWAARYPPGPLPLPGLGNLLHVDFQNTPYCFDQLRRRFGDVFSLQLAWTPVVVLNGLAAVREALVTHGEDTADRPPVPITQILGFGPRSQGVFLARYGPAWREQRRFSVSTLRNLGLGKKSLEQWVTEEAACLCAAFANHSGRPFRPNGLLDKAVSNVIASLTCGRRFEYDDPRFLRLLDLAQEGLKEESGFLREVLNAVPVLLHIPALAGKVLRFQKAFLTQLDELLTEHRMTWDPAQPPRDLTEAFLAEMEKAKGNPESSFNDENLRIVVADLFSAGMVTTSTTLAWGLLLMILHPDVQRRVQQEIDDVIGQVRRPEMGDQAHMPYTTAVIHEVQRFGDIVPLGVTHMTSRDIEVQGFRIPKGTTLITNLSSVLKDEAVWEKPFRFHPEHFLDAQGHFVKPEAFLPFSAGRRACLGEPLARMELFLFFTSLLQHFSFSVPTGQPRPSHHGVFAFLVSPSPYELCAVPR
Cytochrome P450 3A4 (Homo sapiens), sequence (P08684 whole entry, looked up): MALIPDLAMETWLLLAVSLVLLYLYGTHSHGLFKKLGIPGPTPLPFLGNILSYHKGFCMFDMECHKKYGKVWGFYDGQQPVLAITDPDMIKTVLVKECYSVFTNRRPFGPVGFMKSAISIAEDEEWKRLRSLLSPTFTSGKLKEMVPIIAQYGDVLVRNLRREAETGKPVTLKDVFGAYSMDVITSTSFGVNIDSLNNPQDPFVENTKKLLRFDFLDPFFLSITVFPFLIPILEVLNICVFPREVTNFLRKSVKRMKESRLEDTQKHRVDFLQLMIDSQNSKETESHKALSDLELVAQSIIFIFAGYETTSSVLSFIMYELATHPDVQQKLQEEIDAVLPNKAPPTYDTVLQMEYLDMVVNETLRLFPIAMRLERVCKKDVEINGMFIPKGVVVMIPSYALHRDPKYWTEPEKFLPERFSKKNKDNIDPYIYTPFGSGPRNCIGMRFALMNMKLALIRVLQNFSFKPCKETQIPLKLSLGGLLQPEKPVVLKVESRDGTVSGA
N-terminal Xaa-Pro-Lys N-methyltransferase 1 (Homo sapiens), sequence (Q9BV86 whole entry, looked up): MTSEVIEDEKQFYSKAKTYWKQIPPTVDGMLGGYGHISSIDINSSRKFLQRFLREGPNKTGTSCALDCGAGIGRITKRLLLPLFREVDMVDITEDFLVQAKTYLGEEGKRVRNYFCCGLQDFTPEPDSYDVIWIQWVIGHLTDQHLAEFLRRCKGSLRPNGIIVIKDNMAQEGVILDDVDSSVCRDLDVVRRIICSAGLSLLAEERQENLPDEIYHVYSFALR
Catechol O-methyltransferase (Homo sapiens), sequence (P21964 whole entry, looked up): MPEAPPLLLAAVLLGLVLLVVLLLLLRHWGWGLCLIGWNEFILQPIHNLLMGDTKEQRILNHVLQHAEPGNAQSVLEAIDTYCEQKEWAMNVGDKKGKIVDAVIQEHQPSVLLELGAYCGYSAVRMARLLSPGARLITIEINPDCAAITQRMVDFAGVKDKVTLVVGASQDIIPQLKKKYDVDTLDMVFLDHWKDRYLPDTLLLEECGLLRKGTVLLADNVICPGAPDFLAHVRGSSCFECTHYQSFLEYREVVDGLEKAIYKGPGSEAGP
Papain (Carica papaya), sequence (P00784 whole entry, looked up): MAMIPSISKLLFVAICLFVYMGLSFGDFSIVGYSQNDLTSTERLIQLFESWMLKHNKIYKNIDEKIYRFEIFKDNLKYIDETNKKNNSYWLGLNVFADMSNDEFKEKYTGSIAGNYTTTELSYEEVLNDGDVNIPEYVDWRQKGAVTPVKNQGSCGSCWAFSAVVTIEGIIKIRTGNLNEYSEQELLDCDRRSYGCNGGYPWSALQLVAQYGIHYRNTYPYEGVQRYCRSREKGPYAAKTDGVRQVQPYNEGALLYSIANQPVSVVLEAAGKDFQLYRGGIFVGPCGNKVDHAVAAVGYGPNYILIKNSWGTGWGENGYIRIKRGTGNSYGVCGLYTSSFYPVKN
Nicotinamide N-methyltransferase (Homo sapiens), sequence (P40261 whole entry, looked up): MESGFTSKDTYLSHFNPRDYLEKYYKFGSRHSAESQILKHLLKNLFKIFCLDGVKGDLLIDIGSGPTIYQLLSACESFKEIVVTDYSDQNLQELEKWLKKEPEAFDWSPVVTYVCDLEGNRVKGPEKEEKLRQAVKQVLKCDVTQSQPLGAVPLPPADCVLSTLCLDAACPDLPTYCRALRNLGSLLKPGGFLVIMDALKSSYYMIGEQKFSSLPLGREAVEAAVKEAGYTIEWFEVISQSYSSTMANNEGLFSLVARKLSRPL

`c1ccc2nc(N3CCNCC3)ccc2c1`: the outcome in [1] and in assay [2] was “inactive” in each case. Moreover, the Potency result in [3], in assay [4], in [5] and in assay [6] was “inactive” throughout.
Take `CCOC(=O)NC(O)C(Cl)(Cl)Cl` (stereo not drawn): the outcome in assay [1] and in assay [2] was “inactive” throughout. For the same compound, the Potency entry in [3], in [4], in assay [5] and in assay [6] was “inactive” each time.
`COc1cc(CC#N)cc(OC)c1OC`: the outcome in assay [1] and in [2] was “inactive” throughout. Also, the Potency entry in [3], in assay [4], in [5] and in assay [6] was “inactive” throughout.
Consider `C[C@]12CC[C@H]3[C@@H](CCC4=CC(=O)CC[C@@H]43)[C@@H]1CC[C@@H]2O`, for which the outcome in [1] and in assay [2] was “inactive” in each case. For the same compound, the Potency entry in [3], in assay [4] and in [6] was “inactive” in each case.
In the case of `COc1cc(N)c(Cl)cc1C(=O)NC1CN2CCC1CC2` (stereo not drawn), the outcome in [1] and in [2] was “inactive” in each case. The Potency in assay [3] is 15.5 µM (active). Besides, the Potency entry in assay [4], in assay [5] and in [6] was “inactive” throughout.
Regarding `CN1C[C@@H](NS(=O)(=O)N(C)C)C[C@@H]2c3cccc4c3c(cn4C)C[C@H]21`, the outcome in assay [1] and in assay [2] was “inactive” each time. The Potency in assay [3] is 2.19 µM (active). The Potency entry in [4], in assay [5] and in [6] was “inactive” throughout.
On to `CCOC(=O)NC(C)(C)Cc1ccc(Cl)cc1`, for which the outcome in assay [1] and in assay [2] was “inactive” in each case. The Potency entry in assay [3], in [5] and in assay [6] was “inactive” in each case. The Potency in assay [4] was 15.5 µM (active).
On to `O=C(CCCCl)c1ccc(F)cc1`, for which the outcome in assay [1] and in assay [2] was “inactive” throughout. The Potency entry in assay [3], in [4], in assay [5] and in assay [6] was “inactive” each time.
On to `CCN1CCCC1CNC(=O)C(O)(c1ccccc1)c1ccccc1` (stereo not drawn), for which the outcome in assay [1] and in [2] was “inactive” throughout. Also, the Potency in [3] was 3.09 µM (active). Moreover, the Potency result in [4], in [5] and in assay [6] was “inactive” each time.
Consider `CN(C)C(=O)Oc1cc(OC(=O)N(C)C)cc(C(O)CNC(C)(C)C)c1` (stereo not drawn), for which the outcome in [1] and in [2] was “inactive” each time. Also, the Potency in assay [3] was 8.71 µM (active). Besides, the Potency entry in [4], in assay [7], in assay [5] and in assay [6] was “inactive” each time.
As to `CN1C(=O)CN=C(c2ccccc2)c2cc([N+](=O)[O-])ccc21`, the outcome in assay [1] and in assay [2] was “inactive” in each case. Moreover, the Potency result in [3], in assay [4], in [5] and in assay [6] was “inactive” throughout.
`C[C@@H]1O[C@@H](O[C@@H]2C=C3CC[C@@H]4[C@H](CC[C@]5(C)[C@@H](c6ccc(=O)oc6)CC[C@]45O)[C@@]3(C)CC2)[C@H](O)[C@H](O)[C@H]1O`: the outcome in [1] and in [2] was “inactive” throughout. Moreover, the Potency result in assay [3] was “inactive”. In assay [7], the activity change, negative = inhibition was -97.4%. The Potency was 10.5 nM (active) and 4.7 nM (active) in [5]; 13.2 nM (active) and 7.5 nM (active) in assay [6].
As to `C[C@H]1C(=O)O[C@@H]2CCN3CC=C(COC(=O)[C@](C)(O)[C@]1(C)O)[C@H]23`, the outcome in assay [1] and in assay [2] was “inactive” in each case. The Potency entry in assay [3] and in assay [4] was “inactive” each time. For the same compound, the Potency in assay [6] is 23.7 µM (active).
On to `COc1ccc(OC)c(CC(C)N)c1` (stereo not drawn), for which the outcome in assay [1] and in assay [2] was “inactive” throughout. In addition, the Potency in assay [3] is 6.05 µM (active). Further, the Potency result in assay [4], in assay [5] and in assay [6] was “inactive” each time.
For `COC(=O)C1=CCCN(C)C1`, the outcome (in assay [1]; in assay [2]; with Papain (Carica papaya)) was “inactive” throughout. In addition, the Potency result in [3], in assay [4], in assay [5] and in assay [6] was “inactive” throughout.
In the case of `CC(Cc1ccccc1)NCc1ccccc1Cl` (stereo not drawn), the outcome in assay [1] and in [2] was “inactive” in each case. Moreover, the Potency in assay [3] was 0.155 µM (active). Besides, the Potency result in assay [8] is “inactive”. In assay [7], the activity change, negative = inhibition is -7.69%.
With `C#C[C@]1(O)C=C[C@H]2[C@@H]3CCC4=CC(=O)CC[C@@H]4[C@H]3CC[C@@]21CC`, the outcome in assay [1] and in assay [2] was “inactive” throughout. Besides, in assay [4], the Potency is 2.75 µM (active). The Potency entry in assay [8] is “inactive”. Moreover, the activity change, negative = inhibition in assay [7] was -10.9%.
As to `Cc1ccc([N+](=O)[O-])[c]2c1[O][Hg]2`, the outcome in [1] was “inactive”. Further, the Potency in assay [3] is 0.347 µM (active); in [9], 0.977 µM (active); in [4] it was 0.436 µM (active); in assay [7], 5.62 µM (active); in assay [10], 0.728 µM (active); in [5], 84.1 nM (active). Also, the Potency in assay [6] was 0.168 µM (active).
For the compound `CN1C(=O)CN=C(c2ccccc2)c2cc(Cl)ccc21`, the outcome in assay [1] and in [2] was “inactive” throughout. For the same compound, the Potency entry in assay [5] and in [6] was “inactive” each time.
Regarding `O=C(CBr)Nc1ccc(Cl)cc1C(=O)c1ccccc1F`, the outcome in [1] and in [2] was “inactive” throughout. Further, the Potency result in assay [5] and in [6] was “inactive” in each case.
Regarding `Nc1ccc(N)cc1`, the outcome in [1] was “inactive”. Further, the values for the Potency in [3] and in [4] were 3.09 µM (active) and 15.5 µM (active), respectively. Further, the Potency entry in assay [5] was “inactive”.
For the compound `COP(=S)(OC)Oc1ccc(Sc2ccc(OP(=S)(OC)OC)cc2)cc1`, the outcome in assay [2] is “inactive”. For the same compound, the Potency entry in [3] is “inactive”. Moreover, the Potency in assay [9] was 7.76 µM (active); in assay [4], 15.5 µM (active).
Regarding `CNC(C)Cc1ccccc1OC` (stereo not drawn), the outcome in assay [1] and in [2] was “inactive” in each case. The Potency result in assay [4], in assay [8] and in [7] was “inactive” throughout.
For the compound `Sc1ccccc1Cl`, the outcome in assay [2] was “inactive”. In addition, the Potency result in [3] and in assay [4] was “inactive” each time.
Take `COc1cc(C[C@@H](C)N)c(OC)cc1Br`: the outcome in [2] was “inactive”. Further, the Potency in [3] was 25.9 µM (active). Besides, the Potency entry in assay [4] was “inactive”.
On to `Oc1ccc([C@H]2CNCc3c2ccc(O)c3O)cc1O`, for which the outcome in [1] is “inactive”. Moreover, the Potency result in assay [3] and in [8] was “inactive” in each case. In addition, the figures for the Potency in assay [4] and in assay [10] were 8.71 µM (active) and 18.3 µM (active), respectively. For the same compound, in [7], the activity change, negative = inhibition was determined as 1.13%.
As for `CNC(=O)NC(O)C(Cl)(Cl)Cl` (stereo not drawn), in assay [2], the outcome was “inactive”. The Potency result in assay [3] and in assay [4] was “inactive” throughout.
`Cc1nnc2n1-c1sc(CCc3ccc(CC(C)C)cc3)cc1C(c1ccccc1Cl)=NC2C` (stereo not drawn): the outcome in assay [1] was “inactive”. Also, the Potency is 27.5 µM (active) in [3]; 15.5 µM (active) in assay [4]; 22.4 µM (active) in [7]; 7500 nM (active) in assay [5]; 8.41 µM (active) in assay [6]; 48.2 µM (active) in assay [12]. For the same compound, the activity in [11] is -12.7%; in assay [13], -36.8%.
